From PubChem
Most compounds without a hit are left out; they make up all but 2.1% or so of the library.
PfHsp40 yeast = rescue of yeast from PfHsp40 toxicity, primary screen, S. cerevisiae, ATP luminescence | actives 0.68% (n = 340,000) | S. cerevisiae expressing PfHsp40, growth rescue | growth rescue, % at 12.5 µM | AID 504582, 2011; in the data active means growth rescue above about 28%, passing the limit was not always enough;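 further: yeast W303a lacking pdr1 and pdr3 grown in galactose medium; growth measured after three days at 30 °C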
MazEF act = activators of E. coli MazEF toxin-antitoxin RNase, primary screen, biochemical, fluorescence, uHTS. AID 504720, 2011. actives 0.32% (n = 350,000). Endoribonuclease toxin MazF (Escherichia coli (strain K12)), P0AE70. FAM/BHQ RNA-DNA oligo cleavage fluorescence, 5 h. activation, % at 20 µM; in the data active means activation above about 50%
Target sequence (P0AE70 whole entry, looked up): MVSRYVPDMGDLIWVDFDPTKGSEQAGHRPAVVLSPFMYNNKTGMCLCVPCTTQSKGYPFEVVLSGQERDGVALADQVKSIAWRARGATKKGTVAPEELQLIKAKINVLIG
DUSP3 inh = VHR1 phosphatase inhibitors, primary screen, biochemical, absorbance, uHTS; Dual specificity protein phosphatase 3 (Homo sapiens), P51452; inhibition, % at 13.3 µM; actives 0.52% (n = 290,000); recombinant VHR phosphatase, pNPP absorbance; in the data active means inhibition above about 50%
Target sequence (P51452 whole entry, looked up): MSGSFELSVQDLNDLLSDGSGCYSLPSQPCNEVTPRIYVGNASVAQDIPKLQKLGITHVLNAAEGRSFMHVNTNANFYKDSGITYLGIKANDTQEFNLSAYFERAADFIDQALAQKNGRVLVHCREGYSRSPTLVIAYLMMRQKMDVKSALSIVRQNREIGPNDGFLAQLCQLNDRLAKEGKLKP
PrP 5UTR inh = inhibition of PrP 5' UTR reporter expression; AID 488862, 2010; actives 0.35% (n = 340,000); inhibition, % (no concentration beside the values); cell-based PrP 5' UTR mRNA reporter, plate reader; in the data active means inhibition above about 52%; further: 0 = median of the neutral control wells
BJeLR lethal = MLPCN primary cell-based screen for lethality selective to Ras in HRASV12 cells; BJeLR (HRASV12) viability, CellTiter-Glo ATP luminescence, 48 h; inhibition, % (no concentration beside the values); actives 0.17% (n = 300,000); AID 1554, 2009; in the data active means inhibition above about 50%
PrPC TRFRET = inhibitors of human cell surface prion protein PrPC, primary screen, cell-based, TR-FRET. Major prion protein (Homo sapiens), P04156. TR-FRET read-out. inhibition, % at 13.8 µM. actives 0.43% (n = 370,000); in the data active means inhibition above about 24%; further: 0% = median of the test wells and 100% = reference compound wells
Starred values were filed as active, the others as inactive; . = no result given; + = active, no number.

SMILES | PfHsp40 yeast | MazEF act | DUSP3 inh | PrP 5UTR inh | BJeLR lethal | PrPC TRFRET
Cc1ccc(-n2c(SCC(=O)Nc3ccc4c(c3)OCCO4)nnc2-c2cnccn2)cc1 | . | . | . | . | . | 3
O=C(NC1CCSc2ccccc21)c1cccc(OC(F)F)c1 (stereo not drawn) | 0 | -16 | -7 | -7 | 3 | 4
O=C(NCCCc1ccccc1)c1c(O)nc2sccn2c1=O | 178* | 6 | . | -11 | 0 | 3
O=C(Oc1ccc(C(=S)N2CCOCC2)cc1)c1ccc([N+](=O)[O-])cc1[N+](=O)[O-] | 3 | 9 | 4 | -26 | -2 | -18
O=[N+]([O-])c1cc(S(=O)(=O)N2CCCCC2)ccc1NCc1cccc(Cl)c1 | 1 | -7 | 51* | -7 | 12 | -1
O=C(C(=O)N1CCCC1)c1c(-c2ccccc2)[nH]c2ccccc12 | -1 | 5 | -6 | -6 | -10 | 3
COC(=O)c1cc(S(=O)(=O)NCc2cccc(Br)c2)c[nH]1 | -1 | 1 | 2 | -21 | -9 | 6
NC(=O)NOCc1ccc(Cl)cc1Cl | -2 | 16 | 9 | -23 | 2 | 4
COc1cnc(-c2ccccn2)nc1Sc1ccc(C)cc1 | 359* | 17 | 5 | -10 | -5 | 4
COc1cc(OC)c(C(=O)OCC(=O)NCCC2=CCCCC2)cc1OC | -3 | 2 | . | -18 | 1 | -3
O=C1NC[C@@H](CCCCN2C[C@H](Cc3ccc(O)cc3)N(CC3CCCCC3)C(=O)C2=O)N(Cc2ccccc2)C1=O | . | . | . | . | . | 10
O=C(CN1c2cccc3cccc(c23)S1(=O)=O)NCCc1ccc(F)cc1 | -1 | 6 | . | -16 | . | 2
CC[C@H](NC(=O)/C=C/[C@H]1O[C@@H](n2cc(C)c(=O)[nH]c2=O)C[C@@H]1O)c1ccccc1 | . | . | . | . | . | 10
COc1ccc(/C=C2\SC(=S)N(CCC(=O)Nc3ccc(C(=O)O)cc3)C2=O)cc1 | -1 | -2 | 52* | -16 | -10 | -9
Cc1occc1C(=O)N/N=C/c1ccc(-c2ccccc2)cc1 | -1 | 9 | 10 | -57 | 62* | 13
CCOC(=O)C1=CC[C@H]2c3c(c4ccc(OC)cc4n3C)C(=O)C1N2S(=O)(=O)c1ccc(C)cc1 | 2 | 1 | . | -17 | . | 12
CCN(CC)CCN(Cc1cc2cc3c(cc2[nH]c1=O)OCO3)C(=S)NCCCN(C)C | 13 | 8 | 52* | -1 | -7 | -3
CC(=O)Nc1ccc(C(=O)OCc2ccccc2Br)cc1 | 21 | 1 | 26 | -13 | -3 | -6
O=c1[nH][nH]c2c1[C@H](c1ccc(F)cc1)O[C@H](CCc1ccccc1)C2 | . | . | . | . | . | -6
CN1C(=O)C(C)(C)c2cc(S(=O)(=O)N3CCC(C(=O)Nc4ccc(Cl)cc4)CC3)ccc21 | 0 | 6 | 21 | 3 | 10 | -2
Cc1ccc(N2C(=O)NC(=O)/C(=C\c3cccn3C(C)(C)C)C2=O)cc1 | 1 | -29 | 26 | -25 | -8 | 0
Cc1ccc(C)c(NS(=O)(=O)c2cc(C(=O)NCc3ccncc3)ccc2C)c1 | -2 | 4 | 23 | -17 | -6 | 1
CCN(CC)c1ccc(NC(=O)CCS(=O)(=O)c2ccc(Br)cc2)c(C)c1 | -1 | 6 | 52* | -12 | 2 | -6
O=C(C1COc2ccccc2O1)N1CCN(c2ccccc2Cl)CC1 (stereo not drawn) | 35* | 7 | 34 | -28 | -1 | -3
COc1cccc(CNCCc2c[nH]c3ccccc23)c1OCc1ccccc1 | -1 | 5 | 60* | -3 | 6 | -6
SMILES | PfHsp40 yeast | MazEF act | DUSP3 inh | PrP 5UTR inh | BJeLR lethal | PrPC TRFRET
c1ccc(C2CCC3(CC2)CCC3NCc2cccs2)cc1 (stereo not drawn) | . | . | . | . | . | -6
COc1ccc(/C=C/C(=O)NC(=S)N2CCN(C)CC2)cc1 | -1 | 51* | 12 | -16 | 2 | 4
CCN1C(=O)C(=Cc2cccc(OC)c2Oc2ccc([N+](=O)[O-])cc2[N+](=O)[O-])SC1=S | -2 | 2 | 2 | . | 94* | -3
Cc1cccc(N2CCN(C(=O)C3COc4ccccc4O3)CC2)c1C (stereo not drawn) | 206* | -3 | 36 | -20 | 3 | -2
Cc1ccc(C2=C/C(=C/c3cccs3)C(=O)O2)cc1 | -1 | + | -4 | -44 | 0 | -5
C#CCSc1nc(-c2ccccc2)cc(C(F)(F)F)c1C#N | -1 | -37 | -18 | -11 | -12 | -3
O=C(N/N=C/c1cc(Cl)cc([N+](=O)[O-])c1O)c1ccccc1NS(=O)(=O)c1cccs1 | 244* | -4 | 14 | . | 4 | 5
COc1ccc(CNC(=O)C(C)OC(=O)CCN2C(=O)C3CC=CCC3C2=O)cc1 (stereo not drawn) | 1 | -1 | . | -22 | -5 | 1
CCOC(=O)N1CCN(c2c(-c3ccc(C)cc3)c(=O)c2=O)CC1 | 1 | -2 | 54* | 1 | -3 | -21
C[C@@H]([C@@H](O)c1ccccc1)N(C)C(=O)C(N)Cc1ccccc1 (stereo partly drawn) | 3 | 0 | 24 | 1 | -13 | -6
CC1(C)CCC[C@]2(C)[C@H]3Cc4cc(O)ccc4O[C@]3(C)CC[C@@H]12 | 93* | -7 | . | -23 | . | -5
O=C(COc1cccc(Cl)c1)N/N=C\c1cc2ccccc2nc1Cl | -1 | 148* | -8 | -17 | -1 | -1
CC(C)(C)c1ccc(/C=N/Nc2ccc(C(=O)O)cc2)cc1 | 1 | -3 | -4 | 10 | 4 | 9
CC(C)[C@@H]1CC2=C(C(=O)OC(C)(C)O2)[C@H](CCc2ccccc2)O1 | . | . | . | . | . | 5
Cc1cccc(NC(=O)c2ccc(NCC3CCCO3)c([N+](=O)[O-])c2)c1 (stereo not drawn) | 0 | 121* | -8 | -17 | 6 | -10
Cc1cc([N+](=O)[O-])c2[nH]c(C(=O)N/N=C/c3ccccc3C(=O)O)c(-c3ccccc3)c2c1 | -1 | -5 | 90* | -9 | -5 | 0
CC1(C)CC(=O)c2cc(OCC(=O)NCCCN3CCN(c4ccc(F)cc4)CC3)ccc2O1 | 0 | -4 | 53* | . | 3 | -4
Oc1c(CNc2ccccc2)cc(COCc2ccccc2)c2cccnc12 | 53* | -3 | . | -1 | . | 3
CCN(CC)c1nc2ccccc2nc1C(C#N)C(=O)NCCc1ccccc1 (stereo not drawn) | -1 | + | 6 | -28 | -5 | 2
O=C(NCCc1ccccc1)C1CCCN1C(=O)Nc1ccc(Cl)cc1 (stereo not drawn) | 0 | 7 | 53* | -15 | -1 | 5
CCOC(=O)c1ccc2[nH]c(C)c(CCC(C)=O)c(=O)c2c1 | 6 | 8 | -2 | -16 | 9 | 1
O=C(NNC(=O)c1ccc2ccccc2c1O)Nc1ccc(F)cc1 | 2 | 6 | 28 | -19 | -10 | -2
CCS(=O)(=O)N1N=C(c2cccc(NS(C)(=O)=O)c2)CC1c1ccc(C)cc1 (stereo not drawn) | 0 | 67* | 16 | -1 | -6 | 0
CC(=O)NC(Cc1cc(C)ccc1C)C(=O)N1CCN(C(=O)c2ccccc2Br)CC1 (stereo not drawn) | -1 | -25 | -4 | -2 | 0 | 1
